# Laboratory results reported in article PMC7862700, “An all-to-all approach to the identification of sequence-specific readers for epigenetic DNA modifications on cytosine”.
# What was measured:
# Test in all cases: DAPPL (digital affinity profiling via proximity ligation, sequencing); 10 mM Tris-HCl pH 7.5, 50 mM NaCl, 1 mM DTT, 4% glycerol, room temperature, 30 min; GST-TFs on glutathione beads, 16-mer random dsDNA library, 0.1% formaldehyde crosslink after washing; high values mean tight binding
# FLI1 = target: T1, FLI1 (Homo sapiens, UniProt Q01543 1-452); conditions: protein: recombinant; tags: N-terminal GST; dsDNA, one strand shown
# T1 sequence: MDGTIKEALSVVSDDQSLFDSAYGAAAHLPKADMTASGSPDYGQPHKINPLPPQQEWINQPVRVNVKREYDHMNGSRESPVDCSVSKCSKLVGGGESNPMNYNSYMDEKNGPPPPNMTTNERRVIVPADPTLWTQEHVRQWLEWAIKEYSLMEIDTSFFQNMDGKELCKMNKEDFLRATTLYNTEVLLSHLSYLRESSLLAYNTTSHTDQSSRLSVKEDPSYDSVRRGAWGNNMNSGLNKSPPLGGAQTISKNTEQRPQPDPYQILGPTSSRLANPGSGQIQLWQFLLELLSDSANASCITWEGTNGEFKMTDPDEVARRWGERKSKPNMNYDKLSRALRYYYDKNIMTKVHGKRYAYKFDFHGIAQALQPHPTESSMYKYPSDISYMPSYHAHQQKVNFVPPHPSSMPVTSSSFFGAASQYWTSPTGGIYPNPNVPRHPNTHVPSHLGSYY
# Outline: (§1)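 After expression in yeast as GST fusions, human transcription factors were bound to glutathione beads, DNA-barcoded and mixed with a tag-only sample. The pools were incubated with 200 nmole of a 16-mer random double-stranded DNA library in Tris/NaCl/DTT/glycerol buffer (30 min, room temperature), washed and crosslinked with 0.1% formaldehyde. Proximity ligation with BsaI/T4 ligase ran for 1 h at 37 °C, before PCR amplification and sequencing on an Illumina NextSeq500. Binding signal is a hexamer's read frequency for a factor divided by its frequency for the tag-only sample.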
# GABPA = target: T2, GABPA (Homo sapiens, UniProt Q06546 1-454); conditions: protein: recombinant; tags: N-terminal GST; dsDNA, one strand shown
# T2 sequence: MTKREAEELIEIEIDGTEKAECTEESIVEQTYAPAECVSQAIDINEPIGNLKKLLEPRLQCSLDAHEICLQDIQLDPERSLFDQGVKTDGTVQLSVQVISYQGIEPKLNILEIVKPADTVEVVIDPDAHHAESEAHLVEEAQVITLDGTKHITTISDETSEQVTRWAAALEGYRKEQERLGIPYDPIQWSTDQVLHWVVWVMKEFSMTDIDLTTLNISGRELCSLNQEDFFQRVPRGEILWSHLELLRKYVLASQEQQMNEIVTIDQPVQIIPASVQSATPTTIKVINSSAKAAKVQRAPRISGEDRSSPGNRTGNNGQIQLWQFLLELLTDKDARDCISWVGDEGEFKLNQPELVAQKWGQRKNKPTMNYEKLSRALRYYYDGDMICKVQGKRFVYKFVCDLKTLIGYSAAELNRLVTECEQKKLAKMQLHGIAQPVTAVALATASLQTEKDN
# Outline: as §1
# ERG = target: T3, ERG (Homo sapiens, UniProt P11308 1-479); conditions: protein: recombinant; tags: N-terminal GST; dsDNA, one strand shown
# T3 sequence: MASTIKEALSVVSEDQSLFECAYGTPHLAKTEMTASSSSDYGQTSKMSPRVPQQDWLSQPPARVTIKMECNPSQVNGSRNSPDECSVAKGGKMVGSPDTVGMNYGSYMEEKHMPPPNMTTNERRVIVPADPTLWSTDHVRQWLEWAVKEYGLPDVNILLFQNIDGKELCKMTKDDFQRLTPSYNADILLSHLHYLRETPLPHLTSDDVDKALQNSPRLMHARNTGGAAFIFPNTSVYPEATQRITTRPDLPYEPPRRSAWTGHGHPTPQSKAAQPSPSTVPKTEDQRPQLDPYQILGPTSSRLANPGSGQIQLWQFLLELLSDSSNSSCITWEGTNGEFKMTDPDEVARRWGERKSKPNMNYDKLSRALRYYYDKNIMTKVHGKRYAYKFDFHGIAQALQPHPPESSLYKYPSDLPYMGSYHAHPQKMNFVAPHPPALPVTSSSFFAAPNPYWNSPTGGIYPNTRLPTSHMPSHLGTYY
# Outline: as §1
# ELF1 = ELF1 (Homo sapiens, UniProt P32519 1-619); conditions: protein: recombinant; tags: N-terminal GST; dsDNA, one strand shown
# Outline: as §1
# EHF = target: T4, EHF (Homo sapiens, UniProt Q9NZC4 1-300); conditions: protein: recombinant; tags: N-terminal GST; dsDNA, one strand shown
# T4 sequence: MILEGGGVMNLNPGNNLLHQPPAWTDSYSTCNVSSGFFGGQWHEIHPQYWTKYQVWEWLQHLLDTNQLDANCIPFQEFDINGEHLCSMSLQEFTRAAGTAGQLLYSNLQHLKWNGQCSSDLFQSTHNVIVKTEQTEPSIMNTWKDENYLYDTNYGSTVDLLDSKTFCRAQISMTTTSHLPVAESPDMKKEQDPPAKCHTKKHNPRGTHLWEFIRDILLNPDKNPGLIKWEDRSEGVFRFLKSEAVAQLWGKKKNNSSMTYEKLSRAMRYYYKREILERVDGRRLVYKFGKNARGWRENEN
# Outline: as §1
# SPI1 = SPI1 (Homo sapiens, UniProt P17947 1-270); conditions: protein: recombinant; tags: N-terminal GST; dsDNA, one strand shown
# Outline: as §1
# SPIB = SPIB (Homo sapiens, UniProt Q01892 1-262); conditions: protein: recombinant; tags: N-terminal GST; dsDNA, one strand shown
# Outline: as §1
# ELK3 = target: T5, ELK3 (Homo sapiens, UniProt P41970 1-407); conditions: protein: recombinant; tags: N-terminal GST; dsDNA, one strand shown
# T5 sequence: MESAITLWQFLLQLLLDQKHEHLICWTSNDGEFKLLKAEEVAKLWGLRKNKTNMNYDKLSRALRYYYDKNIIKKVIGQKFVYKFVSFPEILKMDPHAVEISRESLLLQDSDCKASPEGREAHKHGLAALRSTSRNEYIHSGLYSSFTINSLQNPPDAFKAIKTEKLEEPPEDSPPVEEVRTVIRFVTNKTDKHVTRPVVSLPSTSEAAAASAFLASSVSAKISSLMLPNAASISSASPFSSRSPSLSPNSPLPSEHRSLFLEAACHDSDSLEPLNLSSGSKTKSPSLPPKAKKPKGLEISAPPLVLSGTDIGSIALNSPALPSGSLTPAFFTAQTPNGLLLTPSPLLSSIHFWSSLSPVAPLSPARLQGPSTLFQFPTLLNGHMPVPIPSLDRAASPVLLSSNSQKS
# Outline: as §1
# FEV = target: T6, FEV (Homo sapiens, UniProt Q99581 1-238); conditions: protein: recombinant; tags: N-terminal GST; dsDNA, one strand shown
# T6 sequence: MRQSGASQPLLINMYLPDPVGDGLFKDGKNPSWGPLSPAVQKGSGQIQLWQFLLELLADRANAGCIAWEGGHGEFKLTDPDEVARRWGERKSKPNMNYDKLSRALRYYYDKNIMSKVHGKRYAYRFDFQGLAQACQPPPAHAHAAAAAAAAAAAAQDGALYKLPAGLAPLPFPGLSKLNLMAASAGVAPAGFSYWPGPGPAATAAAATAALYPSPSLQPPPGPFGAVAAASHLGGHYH
# Outline: as §1
# ETV5 = ETV5 (Homo sapiens, UniProt P41161 1-510); conditions: protein: recombinant; tags: N-terminal GST; dsDNA, one strand shown
# Outline: as §1
# HSF1 = HSF1 (Homo sapiens, UniProt Q00613 1-529); conditions: protein: recombinant; tags: N-terminal GST; chain copies: 3; dsDNA, one strand shown
# Outline: as §1
# SPIC = target: T7, SPIC (Homo sapiens, UniProt Q8N5J4 1-248); conditions: protein: recombinant; tags: N-terminal GST; dsDNA, one strand shown
# T7 sequence: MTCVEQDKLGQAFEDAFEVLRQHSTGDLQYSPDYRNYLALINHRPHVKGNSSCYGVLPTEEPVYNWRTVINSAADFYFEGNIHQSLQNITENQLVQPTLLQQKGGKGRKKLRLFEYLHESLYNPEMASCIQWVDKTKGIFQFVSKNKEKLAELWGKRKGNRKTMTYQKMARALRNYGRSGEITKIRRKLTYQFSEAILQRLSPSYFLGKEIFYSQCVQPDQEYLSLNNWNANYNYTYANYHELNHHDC
# Outline: as §1
# ELF4 = ELF4 (Homo sapiens, UniProt Q99607 1-663); conditions: protein: recombinant; tags: N-terminal GST; dsDNA, one strand shown
# Outline: as §1
# ELK4 = target: T8, ELK4 (Homo sapiens, UniProt P28324-2 1-405); conditions: protein: recombinant; tags: N-terminal GST; dsDNA, one strand shown
# T8 sequence: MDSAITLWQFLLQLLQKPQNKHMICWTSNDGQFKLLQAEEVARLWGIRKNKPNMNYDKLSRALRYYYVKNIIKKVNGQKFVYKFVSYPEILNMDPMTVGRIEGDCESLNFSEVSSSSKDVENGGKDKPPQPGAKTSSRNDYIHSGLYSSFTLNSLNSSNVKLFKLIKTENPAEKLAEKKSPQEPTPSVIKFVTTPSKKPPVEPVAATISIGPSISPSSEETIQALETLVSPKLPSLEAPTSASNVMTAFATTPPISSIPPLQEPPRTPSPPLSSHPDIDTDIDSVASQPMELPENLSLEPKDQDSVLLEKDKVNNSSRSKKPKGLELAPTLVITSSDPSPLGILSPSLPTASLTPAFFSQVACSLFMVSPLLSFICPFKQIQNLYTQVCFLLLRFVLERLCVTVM
# Outline: as §1
# ETV2 = target: T9, ETV2 (Homo sapiens, UniProt O00321 1-342); conditions: protein: recombinant; tags: N-terminal GST; dsDNA, one strand shown
# T9 sequence: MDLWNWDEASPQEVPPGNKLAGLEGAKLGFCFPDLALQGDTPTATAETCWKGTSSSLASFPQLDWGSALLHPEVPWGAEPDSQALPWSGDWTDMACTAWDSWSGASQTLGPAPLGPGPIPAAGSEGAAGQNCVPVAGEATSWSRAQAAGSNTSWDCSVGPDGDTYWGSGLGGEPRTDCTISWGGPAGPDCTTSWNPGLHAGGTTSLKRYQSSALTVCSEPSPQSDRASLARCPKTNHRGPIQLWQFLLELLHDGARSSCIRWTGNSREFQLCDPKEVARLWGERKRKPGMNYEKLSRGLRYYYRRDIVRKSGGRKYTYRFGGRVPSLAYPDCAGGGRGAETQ
# Outline: as §1
# ELF3 = target: T10, ELF3 (Homo sapiens, UniProt P78545 1-371); conditions: protein: recombinant; tags: N-terminal GST; dsDNA, one strand shown
# T10 sequence: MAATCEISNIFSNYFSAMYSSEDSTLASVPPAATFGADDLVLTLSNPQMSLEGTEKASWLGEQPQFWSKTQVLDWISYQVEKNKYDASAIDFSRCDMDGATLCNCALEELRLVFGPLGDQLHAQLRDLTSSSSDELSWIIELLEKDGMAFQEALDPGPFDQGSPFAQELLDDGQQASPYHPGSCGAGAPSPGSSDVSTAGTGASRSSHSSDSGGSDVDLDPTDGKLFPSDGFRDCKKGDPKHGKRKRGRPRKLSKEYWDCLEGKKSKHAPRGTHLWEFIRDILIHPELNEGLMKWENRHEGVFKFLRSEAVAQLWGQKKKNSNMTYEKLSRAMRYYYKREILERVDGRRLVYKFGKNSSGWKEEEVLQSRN
# Outline: as §1
# CRX = CRX (Homo sapiens, UniProt O43186 1-299); conditions: protein: recombinant; tags: N-terminal GST; dsDNA, one strand shown
# Outline: as §1
# ETV1 = ETV1 (Homo sapiens, UniProt P50549 1-477); conditions: protein: recombinant; tags: N-terminal GST; dsDNA, one strand shown
# Outline: as §1
# HSF1, sequence (Q00613 whole entry): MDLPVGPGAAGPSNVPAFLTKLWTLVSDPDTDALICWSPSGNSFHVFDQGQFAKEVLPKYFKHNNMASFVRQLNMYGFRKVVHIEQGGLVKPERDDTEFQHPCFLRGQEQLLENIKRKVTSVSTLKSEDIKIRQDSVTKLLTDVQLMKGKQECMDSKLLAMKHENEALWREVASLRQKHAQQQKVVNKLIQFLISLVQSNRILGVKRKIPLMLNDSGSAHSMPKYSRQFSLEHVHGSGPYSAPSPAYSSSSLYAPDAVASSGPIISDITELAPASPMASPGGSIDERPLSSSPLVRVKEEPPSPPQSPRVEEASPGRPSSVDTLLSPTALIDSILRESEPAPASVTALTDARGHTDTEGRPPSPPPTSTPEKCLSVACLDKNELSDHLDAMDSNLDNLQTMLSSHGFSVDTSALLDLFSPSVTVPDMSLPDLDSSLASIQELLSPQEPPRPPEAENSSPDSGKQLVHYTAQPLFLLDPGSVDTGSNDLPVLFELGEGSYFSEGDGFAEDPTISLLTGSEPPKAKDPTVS
# SPIB, sequence (Q01892 whole entry): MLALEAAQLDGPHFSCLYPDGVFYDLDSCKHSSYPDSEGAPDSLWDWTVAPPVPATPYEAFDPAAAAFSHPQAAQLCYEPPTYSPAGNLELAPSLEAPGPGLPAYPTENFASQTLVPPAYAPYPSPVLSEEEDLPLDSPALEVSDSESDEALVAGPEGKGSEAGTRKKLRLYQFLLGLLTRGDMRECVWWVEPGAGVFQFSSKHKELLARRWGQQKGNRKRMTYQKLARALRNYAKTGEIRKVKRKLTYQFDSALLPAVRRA
# ELF1, sequence (P32519 whole entry): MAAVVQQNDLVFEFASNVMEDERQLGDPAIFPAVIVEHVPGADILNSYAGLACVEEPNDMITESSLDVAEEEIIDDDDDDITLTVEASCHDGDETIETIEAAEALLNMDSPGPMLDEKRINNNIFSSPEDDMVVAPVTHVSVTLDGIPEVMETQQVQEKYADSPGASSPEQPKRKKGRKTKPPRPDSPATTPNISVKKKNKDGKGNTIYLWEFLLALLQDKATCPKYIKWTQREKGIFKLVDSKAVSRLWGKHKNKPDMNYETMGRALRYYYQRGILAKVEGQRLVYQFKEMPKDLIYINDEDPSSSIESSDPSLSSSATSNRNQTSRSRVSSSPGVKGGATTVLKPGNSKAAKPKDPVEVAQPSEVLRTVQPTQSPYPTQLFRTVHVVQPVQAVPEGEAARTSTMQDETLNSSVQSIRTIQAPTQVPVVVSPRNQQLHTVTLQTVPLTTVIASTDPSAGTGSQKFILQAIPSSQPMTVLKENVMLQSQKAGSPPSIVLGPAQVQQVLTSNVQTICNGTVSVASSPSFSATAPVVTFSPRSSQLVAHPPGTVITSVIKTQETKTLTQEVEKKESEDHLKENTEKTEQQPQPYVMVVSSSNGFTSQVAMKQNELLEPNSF
# ETV1, sequence (P50549 whole entry): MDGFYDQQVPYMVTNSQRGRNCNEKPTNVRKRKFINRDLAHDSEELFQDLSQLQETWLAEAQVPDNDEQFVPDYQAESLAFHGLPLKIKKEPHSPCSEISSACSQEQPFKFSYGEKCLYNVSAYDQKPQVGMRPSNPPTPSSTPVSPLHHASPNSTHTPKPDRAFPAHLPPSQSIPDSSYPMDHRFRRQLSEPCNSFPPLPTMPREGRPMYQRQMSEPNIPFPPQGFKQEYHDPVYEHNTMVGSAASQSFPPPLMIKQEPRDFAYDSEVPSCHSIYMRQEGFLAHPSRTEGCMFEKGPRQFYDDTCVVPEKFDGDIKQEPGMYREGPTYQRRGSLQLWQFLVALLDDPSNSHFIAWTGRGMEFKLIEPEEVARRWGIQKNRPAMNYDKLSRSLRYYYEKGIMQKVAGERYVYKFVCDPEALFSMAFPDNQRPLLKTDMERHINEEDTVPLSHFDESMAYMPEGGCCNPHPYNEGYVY
# ETV5, sequence (P41161 whole entry): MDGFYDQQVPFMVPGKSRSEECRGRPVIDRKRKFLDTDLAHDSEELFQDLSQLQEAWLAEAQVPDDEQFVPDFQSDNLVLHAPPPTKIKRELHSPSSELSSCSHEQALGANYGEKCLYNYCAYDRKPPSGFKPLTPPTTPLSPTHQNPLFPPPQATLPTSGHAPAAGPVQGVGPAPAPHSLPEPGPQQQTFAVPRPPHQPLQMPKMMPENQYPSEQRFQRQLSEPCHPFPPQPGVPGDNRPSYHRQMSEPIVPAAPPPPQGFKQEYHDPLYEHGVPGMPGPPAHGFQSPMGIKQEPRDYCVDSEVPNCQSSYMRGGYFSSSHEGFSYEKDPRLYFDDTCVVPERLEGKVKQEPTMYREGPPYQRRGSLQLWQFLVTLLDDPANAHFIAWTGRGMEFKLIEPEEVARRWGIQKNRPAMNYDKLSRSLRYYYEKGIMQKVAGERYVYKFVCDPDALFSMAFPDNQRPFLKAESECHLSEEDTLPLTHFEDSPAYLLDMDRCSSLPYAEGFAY
# ELF4, sequence (Q99607 whole entry): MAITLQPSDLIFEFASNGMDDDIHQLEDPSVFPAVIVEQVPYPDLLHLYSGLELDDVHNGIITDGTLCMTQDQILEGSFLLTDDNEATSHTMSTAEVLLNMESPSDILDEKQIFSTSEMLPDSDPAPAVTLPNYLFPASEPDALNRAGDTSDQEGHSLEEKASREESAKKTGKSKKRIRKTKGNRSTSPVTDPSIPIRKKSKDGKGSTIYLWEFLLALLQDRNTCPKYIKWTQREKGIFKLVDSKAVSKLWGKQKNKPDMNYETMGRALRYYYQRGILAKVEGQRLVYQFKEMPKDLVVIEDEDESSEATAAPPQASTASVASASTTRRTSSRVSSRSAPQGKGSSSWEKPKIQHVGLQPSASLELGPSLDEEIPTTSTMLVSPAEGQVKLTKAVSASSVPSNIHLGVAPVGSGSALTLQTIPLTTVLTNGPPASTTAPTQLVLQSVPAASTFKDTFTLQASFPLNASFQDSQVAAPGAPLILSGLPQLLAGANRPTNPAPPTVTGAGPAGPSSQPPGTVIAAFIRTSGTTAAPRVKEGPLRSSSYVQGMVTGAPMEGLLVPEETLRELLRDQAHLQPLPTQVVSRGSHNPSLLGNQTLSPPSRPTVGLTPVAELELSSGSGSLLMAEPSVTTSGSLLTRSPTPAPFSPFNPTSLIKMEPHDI
# CRX, sequence (O43186 whole entry): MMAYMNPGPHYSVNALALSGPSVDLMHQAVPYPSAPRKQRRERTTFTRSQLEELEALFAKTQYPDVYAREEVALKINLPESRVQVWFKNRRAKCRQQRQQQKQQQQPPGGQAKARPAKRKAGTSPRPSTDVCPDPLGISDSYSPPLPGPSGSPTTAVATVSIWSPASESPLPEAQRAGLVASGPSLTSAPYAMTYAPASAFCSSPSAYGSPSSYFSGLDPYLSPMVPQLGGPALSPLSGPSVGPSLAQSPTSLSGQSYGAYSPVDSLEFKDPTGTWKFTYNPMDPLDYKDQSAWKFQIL
sequence,measurement,setting,value
GAATCT,binding signal,FLI1,"1.03 fold enrichment (6-mer frequency, TF over GST control)"
same,binding signal,GABPA,"1.15 fold enrichment (6-mer frequency, TF over GST control)"
same,binding signal,ERG,"1.04 fold enrichment (6-mer frequency, TF over GST control)"
same,binding signal,ELF1,"1.04 fold enrichment (6-mer frequency, TF over GST control)"
same,binding signal,EHF,"1.06 fold enrichment (6-mer frequency, TF over GST control)"
same,binding signal,SPI1,"1.07 fold enrichment (6-mer frequency, TF over GST control)"
same,binding signal,SPIB,"1.1 fold enrichment (6-mer frequency, TF over GST control)"
same,binding signal,ELK3,"1.08 fold enrichment (6-mer frequency, TF over GST control)"
same,binding signal,FEV,"1.03 fold enrichment (6-mer frequency, TF over GST control)"
same,binding signal,ETV5,"1.13 fold enrichment (6-mer frequency, TF over GST control)"
same,binding signal,HSF1,"1.76 fold enrichment (6-mer frequency, TF over GST control)"
same,binding signal,SPIC,"1.05 fold enrichment (6-mer frequency, TF over GST control)"
same,binding signal,ELF4,"1.07 fold enrichment (6-mer frequency, TF over GST control)"
same,binding signal,ELK4,"1.08 fold enrichment (6-mer frequency, TF over GST control)"
same,binding signal,ETV2,"1.2 fold enrichment (6-mer frequency, TF over GST control)"
same,binding signal,ELF3,"1.03 fold enrichment (6-mer frequency, TF over GST control)"
same,binding signal,CRX,"1.21 fold enrichment (6-mer frequency, TF over GST control)"
same,binding signal,ETV1,"1.08 fold enrichment (6-mer frequency, TF over GST control)"
GTTCCA,binding signal,FLI1,"1.12 fold enrichment (6-mer frequency, TF over GST control)"
same,binding signal,GABPA,"1.03 fold enrichment (6-mer frequency, TF over GST control)"
same,binding signal,ERG,"1.01 fold enrichment (6-mer frequency, TF over GST control)"
same,binding signal,ELF1,"1.11 fold enrichment (6-mer frequency, TF over GST control)"
same,binding signal,EHF,"1 fold enrichment (6-mer frequency, TF over GST control)"
same,binding signal,SPI1,"1.03 fold enrichment (6-mer frequency, TF over GST control)"
same,binding signal,SPIB,"1.1 fold enrichment (6-mer frequency, TF over GST control)"
same,binding signal,ELK3,"1.08 fold enrichment (6-mer frequency, TF over GST control)"
same,binding signal,FEV,"1.01 fold enrichment (6-mer frequency, TF over GST control)"
same,binding signal,ETV5,"1.05 fold enrichment (6-mer frequency, TF over GST control)"
same,binding signal,HSF1,"1.79 fold enrichment (6-mer frequency, TF over GST control)"
same,binding signal,SPIC,"1.21 fold enrichment (6-mer frequency, TF over GST control)"
same,binding signal,ELF4,"1.13 fold enrichment (6-mer frequency, TF over GST control)"
same,binding signal,ELK4,"1.14 fold enrichment (6-mer frequency, TF over GST control)"
same,binding signal,ETV2,"1.06 fold enrichment (6-mer frequency, TF over GST control)"
same,binding signal,ELF3,"1.12 fold enrichment (6-mer frequency, TF over GST control)"
same,binding signal,ETV1,"1.06 fold enrichment (6-mer frequency, TF over GST control)"
